Inconclusive results are not listed. Where a call stands in place of a potency, no number is given. Activity calls are given as the source filed them. Unless noted, calls come from the whole dose curve; as a rule, active = well fitted curve in the direction sought with a large enough effect; inconclusive = small, poorly fitted or top-dose-only effect, or another doubt; inactive = no such curve, though single readings can be large; an effect the other way counts as inactive or inconclusive.
Tests used:
[1] = molecular target: Alpha-galactosidase A (Homo sapiens) (UniProt P06280); experiment: Counterscreen for Glucocerebrosidase Inhibitors: qHTS Assay for Human alpha-Galactosidase at pH 4.5 (AID 992); settings: purified enzyme, fluorogenic substrate; series mostly up to 76.9 µM
Summary of the method: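 Fluorogenic 1536-well qHTS at pH 4.5 (citrate, Tween-20): 2 nM enzyme, 80 uM 4-MU-alpha-galactoside, 20 min room temperature, NaOH/glycine stop. Titration 0.7 nM to 77 uM, data normalized to no-enzyme and full-activity controls, Hill-fitted AC50.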

[2] = molecular target: alpha-glucosidase (Oryza sativa, rice) (UniProt Q653V4); experiment: Counterscreen for Glucocerebrosidase Inhibitors: qHTS Assay for Rice alpha-Glucosidase at pH 5.0 (AID 997); settings: rice alpha-glucosidase enzyme activity; series mostly up to 76.9 µM
Summary of the method: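 Endpoint fluorogenic assay at pH 5.0: compounds (0.7 nM to 77 uM) titrated against 4 nM rice enzyme and 400 uM 4-MU-alpha-glucoside for 20 min at room temperature; NaOH/glycine stop, read ex 365/em 440 nm, Hill-fitted AC50.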

[3] = molecular target: Cytochrome P450 2C9 (Homo sapiens) (UniProt P11712); experiment: qHTS Assay for Inhibitors and Substrates of Cytochrome P450 2C9 (AID 883); settings: recombinant CYP2C9, luciferin-H luminescence, 60 min; series mostly up to 57.1 µM; note: nearly all actives have a fitted effect of over 60% in size
Summary of the method: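 Human CYP2C9 (10nM) with Luciferin-H at 100uM (its KM) in 25mM KPO4; compound preincubated 10 min at 37C, then NADPH regeneration for 60 min at 37C. Luciferin read by luminescence after detection reagent; normalized to 57uM sulphaphenazole as full inhibition.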

[4] = qHTS Assay for Identifying Gametocytocidal Compounds (AID 743244); note: potency is the fitted concentration of half-maximal effect; settings: P. falciparum 3D7 stage III-V gametocytes, alamarBlue, 72 h; max response: stronger effect = lower value
Summary of the method: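 Late gametocytes (III–V), P. falciparum 3D7; 72 h drug, then 24 h alamarBlue; resazurin reduction read by fluorescence.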

[5] = qHTS profiling for inhibitors of Plasmodium falciparum (3D7) proliferation (AID 743322);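 note: infected erythrocytes exposed to compound for 72 h before lysis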; settings: P. falciparum 3D7 proliferation; at 28.7 µM (top of the series) unless noted
Summary of the method: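 Parasite DNA was quantified by SYBR Green I fluorescence (ex 485, em 535 nm) after overnight lysis in saponin/Triton buffer at room temperature. Cultures at 0.3% parasitemia and 2.5% hematocrit were first exposed to compound for 72 h at 37 C; signals were normalised to artemisinin (0.29 uM) and vehicle wells.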

[6] = qHTS profiling for inhibitors of Plasmodium falciparum (DD2) proliferation (AID 743323; call rule not given here); settings: lower = more inhibition; at 28.7 µM (top of the series) unless noted
Summary of the method: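 Parasite DNA quantified by SYBR Green fluorescence (ex 485, em 535 nm) after saponin/Triton lysis and overnight dark incubation. Cultures: 0.3% parasitemia, 2.5% hematocrit, 72 h, 37 C; data scaled between DMSO and 0.29 uM artemisinin.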

[7] = qHTS profiling for inhibitors of Plasmodium falciparum (HB3) proliferation (AID 743324); settings: Plasmodium falciparum HB3 blood-stage proliferation; at 28.7 µM (top of the series) unless noted
Summary of the method: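 SYBR Green fluorescence (485 ex/535 em) of lysed cultures, incubated overnight at room temperature in the dark, quantifies parasite DNA. Infected erythrocytes at 0.3% parasitemia and 2.5% hematocrit were exposed 72 h; values normalized to DMSO and 0.29 uM artemisinin controls.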

[8] = molecular target: Peroxisome proliferator-activated receptor gamma (Homo sapiens) (UniProt P37231); experiment: qHTS assay for small molecule antagonists of peroxisome proliferator-activated receptor gamma signaling (AID 588537; active = well fitted inhibition curve with a large enough effect in the signal ratio, with a control signal flat, not every such curve was filed as active; the % refers to the signal ratio;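 note: reporter cells co-stimulated with 50 nM rosiglitazone agonist during compound treatment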); settings: HEK293 PPARg-UAS-bla, beta-lactamase ratio, antagonist mode; series mostly up to 76.8 µM
Summary of the method: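 Read-out: CCF4 fluorescence (ex 405, em 460/530 nm) after 2 h at RT. Cells were HEK293 carrying a UAS-bla reporter and treated 16 h at 37 C with compound plus rosiglitazone (50 nM final). Normalized to rosiglitazone and DMSO.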

[9] = molecular target: Vitamin D3 receptor (Homo sapiens) (UniProt P11473); experiment: qHTS assay for small molecule antagonists of vitamin D receptor signaling (AID 588541; calls by dose curve;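 note: receptor activated by calcitriol during compound treatment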); settings: HEK293T VDR-UAS-bla, beta-lactamase ratio, antagonist mode; series mostly up to 76.7 µM
Summary of the method: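 VDR-UAS-bla HEK293T cells in 2% charcoal-stripped FBS were stimulated with 1-alpha,25-dihydroxyvitamin D3 (3 nM final) plus compound for 16 h at 37 C. The beta-lactamase CCF4 readout was normalized to 50 nM agonist and DMSO, and Hill fits gave IC50.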

[10] = molecular target: Vitamin D3 receptor (Homo sapiens) (UniProt P11473); experiment: qHTS assay for small molecule agonists of vitamin D receptor signaling (AID 588543; calls by dose curve); settings: HEK293T VDR-UAS-bla, beta-lactamase ratio, 16 h; series mostly up to 76.8 µM
Summary of the method: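 VDR-UAS-bla HEK293T cells, 2000/well, 2% charcoal-stripped FBS; compound titration 16 h at 37 C; CCF4 beta-lactamase ratio read. Normalized to 50 nM 1-alpha,25-dihydroxyvitamin D3 (100%) and DMSO; Hill fit gives EC50, efficacy.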

[11] = molecular target: Thyroid hormone receptor beta (Homo sapiens) (UniProt P10828); experiment: qHTS assay for small molecule antagonists of thyroid hormone receptor beta signaling (AID 588547; active = well fitted inhibition curve with a large enough effect in the signal ratio, with a control signal flat, not every such curve was filed as active; the % refers to the signal ratio;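 note: cells stimulated with 0.4 nM T3 agonist during compound exposure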); settings: TR-UAS-bla HEK293, beta-lactamase ratio, antagonist mode, 18 h
Summary of the method: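 TR-UAS-bla GripTite HEK293 cells in 2% charcoal/dextran FBS medium; compounds 0.59 nM to 92 uM with T3 at 0.4nM final, 18 h at 37 C. Beta-lactamase read by CCF4 fluorescence (460/530 nm); Hill fits gave IC50 and efficacy.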

[12] = qHTS for Inhibitors of Plasmodium falciparum (DD2) proliferation (AID 504314);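 note: parasite DNA measured by SYBR Green fluorescence after red cell lysis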; settings: P. falciparum Dd2 in erythrocytes, SYBR Green growth, 72 h; series mostly up to 6.11 µM
Summary of the method: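 SYBR Green growth assay: 72 h compound exposure of infected red cells (2.5% hematocrit, 0.3% parasitemia), then lysis and overnight dye staining, fluorescence 485/535 nm. Values scaled between DMSO and 0.29 uM artemisinin controls.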

[13] = qHTS for Inhibitors of Plasmodium falciparum (GB4) proliferation (AID 504315); note: nearly all actives have a fitted effect of over 50% in size; settings: P. falciparum GB4 in erythrocytes, SYBR Green DNA, 72 h; series mostly up to 6.7 µM
Summary of the method: (§1)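 Parasite growth measured as SYBR Green DNA fluorescence (ex 485, em 535 nm) after overnight lysis following 72 h culture at 37 °C, 0.3% parasitemia, 2.5% hematocrit. Values normalized against DMSO and 0.29 uM artemisinin controls, with plate-stack correction.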

[14] = qHTS for Inhibitors of Plasmodium falciparum (7G8) proliferation (AID 504316); note: nearly all actives have a fitted effect of over 65% in size; settings: P. falciparum 7G8 in erythrocytes, SYBR Green DNA, 72 h; series mostly up to 6.7 µM
Summary of the method: as §1

[15] = qHTS for Inhibitors of Plasmodium falciparum (HB3) proliferation (AID 504318); note: nearly all actives have a fitted effect of over 60% in size; settings: P. falciparum HB3 in erythrocytes, SYBR Green DNA, 72 h; series mostly up to 7.21 µM
Summary of the method: as §1

[16] = qHTS for Inhibitors of Plasmodium falciparum (CP250) proliferation (AID 504320); settings: P. falciparum CP250 in erythrocytes, SYBR Green DNA, 72 h; series mostly up to 6.7 µM
Summary of the method: as §1

[17] = molecular target: Estrogen receptor (Homo sapiens) (UniProt P03372); experiment: qHTS assay for small molecule agonists of estrogen receptor alpha signaling (AID 588514; calls by dose curve; note: nearly all actives have a fitted effect of over 70% in size); settings: ER-alpha-UAS-bla HEK293, beta-lactamase ratio, 18 h; series mostly up to 76.8 µM
Summary of the method: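 Read-out: CCF4 fluorescence from a beta-lactamase reporter in ER-alpha-UAS-bla HEK 293 cells after 18 hrs of compound exposure at 37 C. Normalized to 20 nM 17-beta-estradiol (100%) and DMSO (0%).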

[18] = molecular target: Glucocorticoid receptor (Homo sapiens) (UniProt P04150); experiment: qHTS assay for small molecule antagonists of glucocorticoid receptor signaling (AID 588533; active = well fitted inhibition curve with a large enough effect in the signal ratio, with a control signal flat, not every such curve was filed as active; the % refers to the signal ratio); settings: HeLa MMTV-bla, GRE beta-lactamase ratio, antagonist mode, 18 h; series mostly up to 76.8 µM
Summary of the method: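 Antagonist-mode qHTS: compound titrations added to GRE-bla HeLa cells, then dexamethasone 2 nM final; 18 h, 37 C. CCF4 FRET fluorescence normalized to dexamethasone and DMSO; IC50 from Hill fit.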

[19] = qHTS assay for small molecule agonists of the antioxidant response element (ARE) signaling pathway (AID 651741; active = well fitted activation curve with a large enough effect in the signal ratio; the % refers to the signal ratio; note: potency is the fitted concentration of half-maximal effect); settings: HepG2 ARE-bla reporter, beta-lactamase FRET ratio, 16 h; series mostly up to 96 µM
Summary of the method: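 HepG2 ARE-bla reporter cells, 2,000/well; 5 h settle at 37 C/5% CO2; compound pin transfer (23 nL, DMSO); 16 h at 37 C; LiveBLAzer B/G FRET substrate, 2 h RT; fluorescence intensity read.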

[20] = qHTS assay for small molecule activators of the nuclear factor-kappa B (NF-kB) signaling pathway (AID 651749; active = well fitted activation curve with a large enough effect in the signal ratio; the % refers to the signal ratio); settings: NF-kB-bla ME-180 cells, beta-lactamase FRET ratio, 16 h; activation: stronger effect = higher value
Summary of the method: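 NF-kB-bla ME-180 cells, 2,000/well; 23 nL compound or DMSO pinned; 16 hr, 37C/5% CO2; beta-lactamase FRET read-out.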

Sequence of Vitamin D3 receptor (Homo sapiens) (P11473 whole entry, looked up): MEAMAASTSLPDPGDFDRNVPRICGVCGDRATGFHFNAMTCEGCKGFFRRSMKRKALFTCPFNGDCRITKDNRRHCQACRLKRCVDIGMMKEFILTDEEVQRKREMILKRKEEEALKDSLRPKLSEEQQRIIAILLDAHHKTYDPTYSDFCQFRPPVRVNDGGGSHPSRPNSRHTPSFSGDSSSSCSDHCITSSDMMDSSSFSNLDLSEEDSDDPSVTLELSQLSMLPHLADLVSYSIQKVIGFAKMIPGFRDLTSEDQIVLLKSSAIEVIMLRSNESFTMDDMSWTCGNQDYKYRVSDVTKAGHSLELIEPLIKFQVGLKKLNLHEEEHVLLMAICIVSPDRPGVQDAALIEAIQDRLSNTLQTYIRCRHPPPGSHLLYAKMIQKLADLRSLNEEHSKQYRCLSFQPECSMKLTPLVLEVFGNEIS
Sequence of Cytochrome P450 2C9 (Homo sapiens) (P11712 whole entry, looked up): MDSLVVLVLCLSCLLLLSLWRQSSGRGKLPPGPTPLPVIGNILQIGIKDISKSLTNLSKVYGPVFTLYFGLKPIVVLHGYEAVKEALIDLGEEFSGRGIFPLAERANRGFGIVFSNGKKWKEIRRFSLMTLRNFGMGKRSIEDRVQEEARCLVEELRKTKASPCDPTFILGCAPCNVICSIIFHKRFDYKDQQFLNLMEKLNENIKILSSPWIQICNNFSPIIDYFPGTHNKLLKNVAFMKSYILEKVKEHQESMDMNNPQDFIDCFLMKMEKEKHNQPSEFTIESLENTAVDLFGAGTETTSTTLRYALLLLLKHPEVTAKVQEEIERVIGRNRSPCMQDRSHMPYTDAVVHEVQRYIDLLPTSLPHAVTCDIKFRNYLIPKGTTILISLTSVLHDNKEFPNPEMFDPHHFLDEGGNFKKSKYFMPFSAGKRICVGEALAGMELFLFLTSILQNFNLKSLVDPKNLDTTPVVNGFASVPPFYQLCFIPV
Sequence of Estrogen receptor (Homo sapiens) (P03372 whole entry, looked up): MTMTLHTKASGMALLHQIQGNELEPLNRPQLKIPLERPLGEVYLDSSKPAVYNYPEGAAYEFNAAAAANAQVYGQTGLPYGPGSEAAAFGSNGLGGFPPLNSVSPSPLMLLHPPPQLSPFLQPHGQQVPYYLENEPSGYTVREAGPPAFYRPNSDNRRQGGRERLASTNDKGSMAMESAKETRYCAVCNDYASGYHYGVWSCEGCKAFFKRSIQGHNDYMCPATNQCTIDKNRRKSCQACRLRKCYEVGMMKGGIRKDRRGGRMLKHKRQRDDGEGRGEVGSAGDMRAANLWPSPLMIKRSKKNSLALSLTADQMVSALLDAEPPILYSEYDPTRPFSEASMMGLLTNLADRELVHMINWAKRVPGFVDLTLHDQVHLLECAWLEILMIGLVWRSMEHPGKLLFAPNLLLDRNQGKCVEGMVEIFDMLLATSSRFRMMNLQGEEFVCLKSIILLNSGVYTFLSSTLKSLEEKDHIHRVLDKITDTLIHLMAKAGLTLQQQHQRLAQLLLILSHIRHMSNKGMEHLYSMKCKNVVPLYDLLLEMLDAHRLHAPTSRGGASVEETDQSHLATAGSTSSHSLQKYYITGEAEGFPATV
Sequence of Alpha-galactosidase A (Homo sapiens) (P06280 whole entry, looked up): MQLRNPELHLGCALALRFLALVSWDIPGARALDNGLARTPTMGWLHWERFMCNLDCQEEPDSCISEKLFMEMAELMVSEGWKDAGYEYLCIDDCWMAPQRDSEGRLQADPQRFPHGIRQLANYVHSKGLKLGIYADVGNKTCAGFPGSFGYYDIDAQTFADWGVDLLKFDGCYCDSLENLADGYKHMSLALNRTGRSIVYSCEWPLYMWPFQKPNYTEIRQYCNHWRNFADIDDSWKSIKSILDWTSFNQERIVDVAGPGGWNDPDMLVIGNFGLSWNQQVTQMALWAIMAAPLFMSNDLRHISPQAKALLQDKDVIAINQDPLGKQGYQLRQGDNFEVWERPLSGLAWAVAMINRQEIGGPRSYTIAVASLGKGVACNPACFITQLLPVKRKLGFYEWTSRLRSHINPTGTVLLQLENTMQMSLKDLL
Sequence of Thyroid hormone receptor beta (Homo sapiens) (P10828 whole entry, looked up): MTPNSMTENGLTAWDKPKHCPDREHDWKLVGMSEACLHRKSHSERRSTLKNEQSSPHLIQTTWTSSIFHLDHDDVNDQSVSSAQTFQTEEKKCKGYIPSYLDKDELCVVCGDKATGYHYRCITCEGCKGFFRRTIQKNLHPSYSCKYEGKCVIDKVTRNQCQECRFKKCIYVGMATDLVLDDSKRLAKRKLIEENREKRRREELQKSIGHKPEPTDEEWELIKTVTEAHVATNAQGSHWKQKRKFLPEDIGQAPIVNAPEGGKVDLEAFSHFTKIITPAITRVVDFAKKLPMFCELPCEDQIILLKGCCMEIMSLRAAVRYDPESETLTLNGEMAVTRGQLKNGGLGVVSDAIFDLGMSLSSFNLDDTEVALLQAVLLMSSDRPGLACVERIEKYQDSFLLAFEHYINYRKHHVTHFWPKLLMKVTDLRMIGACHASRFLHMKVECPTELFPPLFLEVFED
Sequence of Glucocorticoid receptor (Homo sapiens) (P04150 whole entry, looked up): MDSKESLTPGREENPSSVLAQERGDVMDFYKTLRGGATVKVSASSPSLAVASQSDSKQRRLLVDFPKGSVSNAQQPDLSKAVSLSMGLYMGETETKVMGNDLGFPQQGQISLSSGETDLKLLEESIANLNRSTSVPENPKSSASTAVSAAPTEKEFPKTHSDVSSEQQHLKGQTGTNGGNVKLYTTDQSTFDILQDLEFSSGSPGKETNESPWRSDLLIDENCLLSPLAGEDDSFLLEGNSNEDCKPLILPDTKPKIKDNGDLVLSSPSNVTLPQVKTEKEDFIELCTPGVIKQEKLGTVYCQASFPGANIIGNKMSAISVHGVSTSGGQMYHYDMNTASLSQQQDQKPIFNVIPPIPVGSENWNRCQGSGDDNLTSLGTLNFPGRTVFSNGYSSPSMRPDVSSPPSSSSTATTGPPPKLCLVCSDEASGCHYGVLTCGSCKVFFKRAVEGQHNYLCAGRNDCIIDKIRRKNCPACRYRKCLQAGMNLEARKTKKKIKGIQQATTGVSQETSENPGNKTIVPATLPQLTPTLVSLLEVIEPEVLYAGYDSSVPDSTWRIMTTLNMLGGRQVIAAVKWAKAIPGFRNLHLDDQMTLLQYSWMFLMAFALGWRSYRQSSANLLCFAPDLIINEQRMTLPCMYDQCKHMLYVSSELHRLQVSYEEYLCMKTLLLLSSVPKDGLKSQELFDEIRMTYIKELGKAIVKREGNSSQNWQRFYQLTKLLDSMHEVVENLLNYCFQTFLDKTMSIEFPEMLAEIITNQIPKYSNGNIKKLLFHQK
Sequence of Peroxisome proliferator-activated receptor gamma (Homo sapiens) (P37231 whole entry, looked up): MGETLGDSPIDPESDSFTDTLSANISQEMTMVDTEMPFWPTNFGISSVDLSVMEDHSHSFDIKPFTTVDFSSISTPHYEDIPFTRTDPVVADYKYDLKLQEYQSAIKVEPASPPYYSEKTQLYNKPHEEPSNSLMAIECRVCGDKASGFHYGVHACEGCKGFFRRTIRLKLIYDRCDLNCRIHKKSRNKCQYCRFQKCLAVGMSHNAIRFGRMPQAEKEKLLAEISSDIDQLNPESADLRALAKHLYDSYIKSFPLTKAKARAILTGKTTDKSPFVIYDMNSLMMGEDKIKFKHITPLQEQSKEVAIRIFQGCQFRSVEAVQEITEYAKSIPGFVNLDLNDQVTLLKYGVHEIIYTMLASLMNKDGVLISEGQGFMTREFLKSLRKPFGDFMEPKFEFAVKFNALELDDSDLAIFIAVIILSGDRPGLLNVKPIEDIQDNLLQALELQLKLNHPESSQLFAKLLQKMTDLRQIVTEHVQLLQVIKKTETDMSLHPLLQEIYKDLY

Q: Which results are given for `CN[C@@H](C)[C@@H](O)c1ccccc1`?
A: outcome [1]: inactive; outcome [2]: inactive

Q: For `C=CCCN1C[C@@H]2C[C@H](C1)c1cccc(=O)n1C2`, which Potency [3] is on record?
A: inactive

Q: For `C[C@@H]1CC[C@H]2[C@@H](C)C(=O)O[C@@H]3OC4(C)CC[C@@H]1C32OO4` (stereo not given in full), which Potency [4] is on record?
A: 0.136 µM (active)

Q: And the remaining parasite growth % (stronger effect = lower value) [5]?
A: -0.139% [at 57.5 µM]

Q: And the activity, percent of control [6]?
A: 0.0598% [at 57.5 µM]

Q: And the remaining proliferation (% of control), lower = more inhibition [7]?
A: 0.0815% [at 57.5 µM]

Q: What does the source list for `C#CCN1CC(=O)N(COC(=O)[C@@H]2[C@@H](C=C(C)C)C2(C)C)C1=O`?
A: Potency [8]: inactive; Potency [9]: inactive; outcome [10]: inactive; activity change % (negative = inhibition) [11]: 21.3% (inactive)

Q: For `CCC1CN2CCC1CC2[C@@H](Oc1cc2ccccc2c2ccccc12)c1ccnc2ccc(O)cc12` (stereo not given in full), which outcome [12] is on record?
A: inactive

Q: What about the outcome [13] of the same compound?
A: inactive

Q: And the outcome [14]?
A: inactive

Q: And the outcome [15]?
A: inactive

Q: What about the outcome [16] of the same compound?
A: inactive

Q: For `CC(C)=CC1C(C(=O)OCc2coc(Cc3ccccc3)c2)C1(C)C` (stereo not given), which Potency [17] is on record?
A: inactive

Q: What about the Potency [18] of the same compound?
A: inactive

Q: What about the Potency [19] of the same compound?
A: 61.1 µM (active)

Q: And the activation [20]?
A: 0.13% (inactive)

Reference: PubChem BioAssay (NCATS)
